Cruzain inh noDet: inhibitors of Trypanosoma cruzi cruzain without detergent; purified cruzain, Z-FR-AMC fluorescence, no detergent; actives 2.3% (n = 200,000); Potency, µM, for the others: max response, negative = inhibition, most hits filed as inhibitors; AID 1476; P25779;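 further: plate controls were enzyme without inhibitor for no effect and buffer without enzyme for full effect; nearly all actives have a fitted effect of over 40% in size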
Target sequence (P25779 123-467 limits assumed): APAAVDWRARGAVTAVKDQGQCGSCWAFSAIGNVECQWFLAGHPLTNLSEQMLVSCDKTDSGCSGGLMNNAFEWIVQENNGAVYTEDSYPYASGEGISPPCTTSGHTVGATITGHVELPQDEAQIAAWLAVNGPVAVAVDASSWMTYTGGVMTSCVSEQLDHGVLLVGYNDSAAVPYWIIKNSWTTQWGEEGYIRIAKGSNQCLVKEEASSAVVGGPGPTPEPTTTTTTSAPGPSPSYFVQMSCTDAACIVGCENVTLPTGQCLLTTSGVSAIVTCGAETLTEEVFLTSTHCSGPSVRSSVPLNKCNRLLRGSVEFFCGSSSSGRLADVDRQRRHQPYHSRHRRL
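Purified cruzain at 1.5 nM, pre-incubated 15 min with compound at room temperature in 100 mM sodium acetate pH 5.5, 5 mM DTT, 0.00005% Triton X-100. Reaction started with 2 uM Z-FR-AMC; AMC fluorescence increase over 60 s gives rate.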
Cruzain inh Det: blocks cruzain activity in presence of Triton detergent; actives 0.43% (n = 200,000); purified cruzain, Z-FR-AMC fluorescence, 0.01% Triton; P25779; AID 1478; Potency, µM, without a hit: max response, negative = inhibition, usual class: inhibitors;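 further: plate controls were neutral wells for no effect and buffer without enzyme for full effect; nearly all actives have a fitted effect of over 40% in size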
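Purified cruzain (1.5 nM final) was preincubated with compounds for 15 min at room temperature in 100 mM sodium acetate pH 5.5, 5 mM DTT, 0.01% Triton X-100. Reaction started with 2 uM Z-FR-AMC; AMC fluorescence change over 60 s gave activity.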
Active calls of the source: *; ? = inconclusive. The list is not random: actives were taken first. Their share in the collection is about 2.6%. The call rests on the fitted dose curve; in most records, active means well fitted curve in the direction sought with a large enough effect; inconclusive means small, poorly fitted or top-dose-only effect, or another doubt; inactive means no such curve, though single readings can be large; an effect the other way counts as inactive or inconclusive. Potency means the concentration at half of the fitted maximal effect.

SMILES | Cruzain inh noDet | Cruzain inh Det
COCCNC(=O)C1CCCN(S(=O)(=O)c2ccc3c(ccn3C)c2)C1 (stereo not drawn) | 1% | -4%
COc1ccc(CCC(=O)NCCc2csc(-c3ccc(C(F)(F)F)cc3)n2)cc1 | 13% | 0%
C=CCn1c(O)c(N=NC(=S)Nc2ccc(OC)c(Cl)c2)c2ccccc21 | 10µM* | -3%
Cc1cc(C)c(Nc2cc(S(=O)(=O)O)c(N)c3c2C(=O)c2ccccc2C3=O)c(C)c1 | ? | 25µM*
O=C1C(Cl)=C(N2CCOCC2)C(=O)N1c1ccccc1Cl | -26% | ?
Cc1ccc(Nc2cc(C)c(C#N)c3nc4ccccc4n23)cc1Cl | -8% | 0%
CCc1nn(CC(=O)Nc2cccc(C(C)=O)c2)c(=O)c2cc3sccc3n12 | -7% | -7%
Cc1ccc(N=Cc2nc(-c3ccco3)oc2O)cc1 | -16% | -16%
Cc1ccc(S(=O)(=O)N(C)Cc2ccc(C(=O)N/N=C/c3ccc(OC(F)F)cc3)cc2)cc1 | 10µM* | -1%
COc1cccc(-c2cc(C(F)(F)F)n3nc(C(=O)N4CCC5(CC4)OCCO5)cc3n2)c1 | ? | -5%
Cc1ccccc1NC(=O)CSc1nc(N2CCCCC2)nc(N2CCCCC2)n1 | -1% | -1%
CCOC(=O)c1[nH]c2ccc(Cl)cc2c1NC(=O)c1nonc1C | 10µM* | -2%
COc1ccc2oc(-c3ccccc3)c(OC)c(=O)c2c1 | -2% | -1%
Cc1ccccc1N1CCN(C2=NC(=O)/C(=C\c3cccs3)S2)CC1 | ? | -14%
CN(C)c1ccc(CNC(=O)C2(C)C=CCN2C(=O)c2ccccc2)cc1 (stereo not drawn) | -4% | -3%
COc1cccc(C(=O)Oc2cc3c4c(c2)C(C)=CC(C)(C)N4C(=O)C3=O)c1 | 14% | -4%
CC1=C(C(=O)Nc2ccccc2)C(c2ccncc2)n2nc(SCc3ccccc3)nc2N1 (stereo not drawn) | 0% | 0%
O=C(NC(=S)Nc1cc(-c2nc3ccccc3[nH]2)ccc1Cl)c1ccc2c(c1)OCO2 | 32µM* | 18µM*
O=C(Nc1ccc(Br)cc1F)c1cc2nc(-c3ccco3)cc(C(F)(F)Cl)n2n1 | 26% | 0%
COc1ccc2c(c1)Cc1sc(NC(=O)c3cccc(Cl)c3)nc1-2 | 9% | 0%
N#CNC(=Nc1ccc(F)cc1)SCc1ccccc1 | 25µM* | 2%
COc1ccc(Cl)cc1NC(=O)COC(=O)CNC(=O)c1ccc([N+](=O)[O-])c(C)c1 | ? | 20µM*
CCOc1ccc(S(=O)(=O)N2CCCCC2)c2ccccc12 | -5% | -1%
Cc1ccc(NC(=O)c2c(C)oc3ncn(C)c(=O)c23)cc1F | -4% | -2%
Cc1cc(=O)n(Cc2c(F)cccc2Cl)c2c1c(C)nn2C | ? | -7%
SMILES | Cruzain inh noDet | Cruzain inh Det
Cc1csc(NC(=O)CSc2nnc(C)s2)n1 | -11% | 0%
CC1=CN2C(=N)/C(=C/c3cn(CCCOc4ccccc4C)c4ccccc34)C(=O)N=C2S1 | 3.2µM* | 1%
CCOC(=O)c1ccc(NC(=O)Cn2cnc3sc(C(=O)OCC)c(C)c3c2=O)cc1 | -6% | 1%
Cc1ccc(S(=O)(=O)N(C)c2ccc(OCC(=O)Nc3nc4c(ccc5ccccc54)s3)cc2)cc1 | 4µM* | -1%
CN(C)c1ccc([C@@H]2[C@@H]([N+](=O)[O-])[C@H]3C=Cc4ccccc4N3[C@H]2C(=O)c2ccc(Cl)cc2)cc1 | 7.9µM* | -5%
O=C(Cc1ccccc1)NNC(=O)Nc1ccc(Cl)c(Cl)c1 | -1% | 0%
CCc1ccc(NC(=O)CSC2=Nc3ccccc3C3=NC(CCC(=O)NCCc4ccccc4)C(=O)N23)cc1 (stereo not drawn) | 6% | 2%
Clc1ccc(CCNc2nc3ccccc3n3nnnc23)cc1 | 25µM* | 4%
CCCCc1nn2c(=O)cc(COC(=O)c3ccco3)nc2s1 | -8% | -3%
Cc1ccc(-n2nc3c(c2NC(=O)c2ccc4c(c2)OCO4)CS(=O)C3)cc1 (stereo not drawn) | -5% | -3%
COc1ccc(-c2nn(-c3ccc(C)c(Cl)c3)c3c2cnc2cc(OC)c(OC)cc23)cc1 | -2% | 1%
Cc1cc(C)c(NC(=O)COc2ccccc2C(=O)Nc2ccc3c(c2)oc2ccccc23)c(C)c1 | 5µM* | -5%
Cc1ccc(NC(=O)C2(c3cccs3)CCOCC2)cc1Cl | 0% | -8%
CCOC(=O)c1c(NC(=O)Cn2cnc3scc(-c4ccc(C)cc4)c3c2=O)sc(C)c1C | 4µM* | -6%
Cc1ccc(-n2nc3c(c2NC(=O)c2ccc4c(c2)OCO4)CSC3)cc1 | 16µM* | 0%
COc1cc(Nc2ncc3c(n2)CCN(Cc2cc(Br)cs2)C3)cc(OC)c1 | 25µM* | -8%
COc1ccccc1C(=O)N1CCC(c2noc(-c3ccc(S(=O)(=O)N4CCCC4)cc3)n2)CC1 | ? | -2%
COc1ccc(C(=O)N2CCN(c3cccc(Cl)c3)CC2)cc1 | 12% | -5%
CCN(CC)S(=O)(=O)c1ccc(Cl)c(NC(=O)COC(=O)c2c(C)noc2C)c1 | 3% | 0%
O=C(COC(=O)c1cc([N+](=O)[O-])ccc1NCc1ccccc1)NCc1ccccc1Cl | -84% | -5%
COc1ccc2c(c1)-c1nc(NC(=O)c3ccc(OC)c(Br)c3)sc1CC2 | 10µM* | -8%

High-throughput results as filed in PubChem BioAssay.
